From PubChem BioAssay (NCATS) come the findings set out here.

Structures are written as SMILES. Inconclusive results are not listed. Unmarked numbers belong to inactive results. The source made the active and inactive calls. Calls follow the shape of the dose curve; as a rule, active = well fitted inhibition curve with a large enough effect; inconclusive = small, poorly fitted or top-dose-only effect; inactive = flat fitted curve, though single readings scatter.

For this assay, the system named is CP203. Kind of assay: qHTS profiling for inhibitors of Plasmodium falciparum proliferation (AID 504749).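 Also: 0% = DMSO vehicle and full inhibition = artemisinin control; nearly all actives have a fitted effect of over 60% in size.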 The conditions noted are these: P. falciparum in erythrocytes, SYBR Green DNA, 72 h; series mostly up to 28.7 µM; activity, negative = inhibition: at the top concentration. The text has this: NIH National Institute of Allergy and Infectious Diseases [NIAID] NIH Chemical Genomics Center [NCGC] MLPCN Grant: None Assay Provider: Xinzhuan Su, NIAID NCGC Assay Overview: Plasmodium falciparum is a virulent malarial parasite that kills 1-2 million people worldwide each year. Transmitted by mosquitoes, the sporozoite form of the parasite enters the blood stream to infect hepatocytes, where they become merozoites that infect red blood cells (erythrocytes). Within erythrocytes, merozoites begin a […] cycle of growth and division, after which the parasite is released to infect new red blood cells. Gametocytes, which form within erythrocytes as well, circulate in the bloodstream and are ingested by the mosquito, thereby completing the life cycle. To profile malarial isolates for differential chemical responses and to identify inhibitors of malarial growth, an assay that measures P. falciparum growth and replication within erythrocytes was employed. This assay uses a DNA binding fluorescent dye (SYBR Green) to detect parasite DNA following cell lysis. Because mature erythrocytes lack DNA, only Plasmodium-derived DNA is detected.
NCGC Assay Protocol Summary: The SYBR Green viability assay was adapted from a method described previously (Plouffe et al., 2008). For screening 3 ul culture medium was dispensed into 1536 well black clear bottom plates (Aurora Biotechnologies) using a Multidrop Combi (Thermo Fisher Scientific Inc.), 23 nL compounds in DMSO were added by a pin tool (Kalypsys), and 5 ul of erythrocytes infected with P. falciparum (0.3% parasitemia, 2.5% hematocrit final concentration) were added. The plates were incubated at 37 C in a humidified incubator in 5% CO2 for 72 h, and 2 ul lysis buffer (20 mM Tris HCl, 10 mM EDTA, 0.16% saponin, 1.6% triton X, 10X SYBR Green I supplied as 10,000X […] by Invitrogen) was added to each well. The plates were mixed for 25 sec with gentle shaking and incubated overnight at room temperature in the dark. The following morning, fluorescence intensity at 485(14) nm excitation and 535(25) nm emission wavelengths was measured on an EnVision (Perkin Elmer) plate reader. Plate reads were normalized relative to the control inhibitor (0.29 uM artemisinin) and vehicle (DMSO) wells present on each plate and then corrected by an algorithm using vehicle-only control plates at the beginning and end of the compound plate stack.
Background: qHTS replaces the single test concentration by a dilution series.
`CCN(CC)CCOC(=O)c1ccc(N)cc1`: the “activity, negative = inhibition” value was 6.67% [at 12.8 µM]. For `COc1ccccc1N1CCN(CCCNc2cc(=O)n(C)c(=O)n2C)CC1`, the compound was called inactive. Turning to `C[N+](C)(C)CCCCCC[N+](C)(C)C`, the “activity, negative = inhibition” value was 6.37%. For `CCCNC(=O)NS(=O)(=O)c1ccc(Cl)cc1`, the “activity, negative = inhibition” value is -9.12%. On the same count and under the same terms, then `CCCCC1C(=O)N(c2ccccc2)N(c2ccccc2)C1=O`, with -11.2%. The same measure, in the same setting: for `Clc1ccc(Cn2c(CN3CCCC3)nc3ccccc32)cc1` the value was -15.9% [at 12.8 µM]; for `O=C(O)c1c(Cl)c(Cl)c(Cl)c(Cl)c1-c1c2cc(I)c(=O)c(I)c-2oc2c(I)c(O)c(I)cc12`, -11.6%. In the case of `O=C(NCCN1CCOCC1)c1ccc(Cl)cc1`, the “activity, negative = inhibition” value is 7.11%. On to `O=C1NC(=O)C(c2ccccc2)(c2ccccc2)N1`, for which the “activity, negative = inhibition” value was -0.0567%. Turning to `O=c1[nH]cnc2c1ncn2[C@H]1CC[C@@H](CO)O1`, the “activity, negative = inhibition” value is -9.76%.

With `CCN(CC)CCNC(=O)c1ccc(N)cc1`, the “activity, negative = inhibition” value was 10.4%. On the same count and under the same terms, for `O=C1NCC2(CCN(CCc3ccccc3)CC2)O1` the value was 2.68%; for `NC(N)=Nc1nc(CSCC/C(N)=N/S(N)(=O)=O)cs1`, 1.32%; for `CCN1CCC[C@H]1CNC(=O)c1cc(S(N)(=O)=O)ccc1OC`, -3.03%. For the compound `O=C(O)c1cc(-c2ccccc2)nc2ccccc12`, the “activity, negative = inhibition” value is -0.635%.

Turning to `CC(=O)c1ccc(S(=O)(=O)NC(=O)NC2CCCCC2)cc1`, the “activity, negative = inhibition” value was -2.1%. The same measure, in the same setting: for `CC1(C)O[C@H]2C[C@@H]3[C@H]4CCC5=CC(=O)C=C[C@]5(C)[C@@]4(F)[C@@H](O)C[C@]3(C)[C@]2(C(=O)CO)O1` the value was -9.57%; for `CC(=O)N[C@@H](CS)C(=O)O`, -1.43%; for `CC/C(=C(\c1ccccc1)c1ccc(OCCN(C)C)cc1)c1ccccc1`, -7.11%.

As to `CC(=O)CCCCn1c(=O)c2c(ncn2C)n(C)c1=O`, the “activity, negative = inhibition” value is -0.616% [at 12.8 µM].

As to `COc1ccc(Cc2nccc3cc(OC)c(OC)cc23)cc1OC`, the “activity, negative = inhibition” value is -10.5% [at 12.8 µM].

For the compound `NCCS`, the “activity, negative = inhibition” value was 6.06%.

For `O=C(O)Cc1cccc2ccccc12`, the “activity, negative = inhibition” value was 1.76%. Still for that read-out and setting: for `CCCCCN(C)CCC(O)(P(=O)(O)O)P(=O)(O)O` the value was 7.22%; for `CCOC(=O)O[C@]1(C(=O)OCCl)CC[C@@H]2[C@H]3CCC4=CC(=O)C=C[C@]4(C)[C@@H]3[C@@H](O)C[C@@]21C`, -7.49%. Same read-out and setting: then `O=C1Nc2ccc(Cl)cc2C(C#CC2CC2)(C(F)(F)F)O1` (centres undefined), with -4.8%; and `C[C@@H](O)[C@H]1C(=O)N2C(C(=O)O)=C(S[C@@H]3CN[C@H](C(=O)N(C)C)C3)[C@H](C)[C@H]12`, with -7.79%. As to `CCN(CC)C(=O)c1ccc(O)c(OC)c1`, the call was inactive.

Turning to `Cc1cnc(C(=O)O)c[n+]1[O-]`, the “activity, negative = inhibition” value is 3.72%.
